According to PubChem BioAssay:
The source made the active and inactive calls.

Assay: small-molecule microarray binders of probe aCHRDL2, primary screen, biochemical, biotinylated probe, 635/667 nm fluorescence (AID 1100)
Conditions: higher = more signal

Compound	composite z-score
CC(C)(C)OC(=O)CC[C@@]1(C(=O)NCc2ccccc2)N=C(c2ccc(OCCCO)cc2)O[C@@H]1c1ccccc1N=[N+]=[N-]	1.29
C=CC[C@@]1(C(=O)N2CCOCC2)N=C(c2ccc(OCCCO)cc2)O[C@@H]1c1ccccc1CN=[N+]=[N-]	1.18
COC(=O)[C@@]1(Cc2ccc(F)cc2)[C@H]2c3cc(C(=O)N4CCCC4)n(CCc4ccc(O)c(O)c4)c3C[C@H]2CN1C(=O)c1ccccc1	1.04
CCOC(=O)C[C@H]1[C@H](OC(=O)c2cc3ccccc3oc2=O)[C@@H](NC(=O)c2ccc(-c3ccccc3)cc2)c2cc(OCCCO)ccc2N1C(=O)c1ccc2ccccc2n1	-0.386
COc1ccc([Si](C)(C)[C@H]2[C@H](CCn3cc([C@H](O)c4ccccc4)nn3)O[C@@]3(C(=O)N(Cc4ccc(N5C(=O)c6cccc7cccc5c67)cc4)c4ccccc43)[C@@H]2C)cc1	0.538
C[C@@H]1NC(=O)[C@@]23C(=O)N[C@@H](Cc4ccccc4)C2[C@H](C)[C@@]2(C)O[C@H]2C3/C=C/C/C=C\CNC(=O)[C@@H]2CCCN2C1=O (stereo partly drawn)	-0.339
COC(=O)[C@@]1(Cc2ccccc2)[C@H]2c3cc(C(=O)N(C)C)n(Cc4c(CO)[nH]cc(C)c4=O)c3C[C@H]2CN1C(=O)c1ccccc1	0.528
COC(=O)CCCCCCC(=O)Nc1ccc(NC(=O)CCCC[P+](c2ccccc2)(c2ccccc2)c2ccccc2)cc1	-0.842

Assay: splicing luciferase reporter signal modulators, primary screen, spliceosome inhibition project, cell-based, HEK293, splice +/- reporter (AID 1101);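 note: HEK293 cells carrying a splicing-competent luciferase reporter gene; test concentration not given here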
Conditions: luminescence, 24 h, higher = more signal, called active from +8 up or from −8 down

Compound	z-score
COc1ccc([Si](C)(C)[C@@H]2[C@@H](CC(=O)N3Cc4ccccc4C[C@H]3CO)O[C@]3(C(=O)N(C)c4ccccc43)[C@H]2C)cc1	-1.42 (inactive)
O=C(N1CCCCC1)[C@@]1(CCS(=O)(=O)c2ccccc2)COC(c2ccc(OCCCO)cc2)=N1	1.74 (inactive)
O=C1NC(=O)C2C1C=CC(C(O)CCc1ccccc1)N2Nc1ccc(Cl)cc1Cl (stereo not drawn)	1.5 (inactive)
C=CCC(OC(C)=O)[C@@H]1[C@@H](N(Cc2cc3ccccc3o2)C(=O)c2ccc(-c3ccccc3)cc2)c2cc(OCCCO)ccc2N1C(=O)c1ccc2ccccc2c1 (stereo partly drawn)	0.416 (inactive)
CCOC(=O)C[C@H]1[C@H](OC(=O)Cc2ccc3c(c2)OCO3)[C@@H](NC(=O)Cc2ccc(OC)cc2)c2cc(OCCCO)ccc2N1C(=O)c1ccc2ccccc2n1	-0.95 (inactive)
COC(=O)c1c2oc(c1C(=O)OC)C(=O)N(Cc1ccccc1)Cc1cn(nn1)C[C@H](Cc1ccccc1)NC(=O)N[C@H](CO)CC2	-2.12 (inactive)
NC(N)=NCCCn1cc(CNC(=O)[C@@H](N)Cc2ccccc2)nn1	0.292 (inactive)
NC(=O)N1C(=O)C2C(C1=O)C1C=C(CCCO)C2C(c2cccs2)N1Cc1cccc(OC(F)(F)F)c1 (stereo not drawn)	0.23 (inactive)
CCOC(=O)C[C@H]1[C@H](OC(=O)c2cc3ccccc3oc2=O)[C@@H](NC(=O)Cc2ccc(OC)cc2)c2cc(OCCCO)ccc2N1C(=O)c1ccc2ccccc2n1	0.126 (inactive)
COCCOC(=O)N1C(=O)[C@@]2(c3cc(C#CC4=CCCCC4)ccc31)[C@H](c1ccc(OCCO)cc1)N1[C@H](c3ccccc3)[C@H](c3ccccc3)OC(=O)[C@H]1[C@@H]2C(=O)NC[C@H](O)c1ccccc1	-0.228 (inactive)
COC(=O)c1nc2oc1CC[C@@H](CO)NC(=O)N(C)Cc1cnnn1C[C@H](Cc1ccccc1)NC2=O	-0.495 (inactive)
CN1C(=O)C2C=CC(C(O)COCc3ccccc3)N(N(c3ccccc3)c3ccccc3)C2C1=O (stereo not drawn)	0.915 (inactive)
COc1cc2c(cc1O)C(C)N(Cc1ccc([N+](=O)[O-])o1)CC2 (stereo not drawn)	0.286 (inactive)
C=CCOC(=O)[C@H]1[C@@H]2C(=O)O[C@@H](c3ccccc3)[C@@H](c3ccccc3)N2[C@@H](c2ccc(OCCOC(=O)[C@@H]3C[C@@H]4C(=O)N[C@@H](CCCCN(C)C)C(=O)N4[C@@H]3c3ccc(O)cc3)cc2)[C@]12C(=O)Nc1ccccc12	-0.311 (inactive)
CCOC(=O)C1=C[C@@H](c2ccccc2)N(S(=O)(=O)c2ccc(C)cc2)[C@H]1c1ccccc1Cl	0.328 (inactive)
C[N+](C)(C)CCCCCCNC(=O)[C@H]1C[C@H]2C(=O)NCC(=O)N2[C@H]1c1ccc(O)cc1	-0.271 (inactive)
COc1cc(CO)cc(I)c1O[C@H]1C=C(C(=O)NCCO)C[C@@H](NCc2ccc(F)cc2)[C@@H]1O	-1.05 (inactive)
COC1OC[C@]2(C)[C@H]3C4=C(CN2C(=O)OC(C)(C)C)[C@H](C)C(CO)C(CO)C4CC[C@@H]13 (stereo partly drawn)	2.09 (inactive)

Compound	z-score
O=C1O[C@H](c2ccccc2)[C@H](c2ccccc2)N2[C@H]1[C@@H](C(=O)Nc1nc3ccccc3s1)[C@]1(C(=O)Nc3ccc(C#CCCO)cc31)[C@H]2c1ccc(O)cc1	-0.285 (inactive)
C=CCC(OC(C)=O)[C@@H]1[C@@H](N(Cc2cc3ccccc3o2)C(=O)Cc2ccc(F)cc2)c2cc(OCCCO)ccc2N1C(=O)c1ccc2ccccc2c1 (stereo partly drawn)	0.111 (inactive)
OCCCC1=CC(c2ccc(CN3CCCC3)cc2)N(Cc2sc3ccccc3c2Cl)CC1 (stereo not drawn)	-1.07 (inactive)
O=C1O[C@H](c2ccccc2)[C@H](c2ccccc2)N2[C@H]1[C@@H](C(=O)N1CCN(c3ncccn3)CC1)[C@]1(C(=O)Nc3ccc(C#CC4(O)CCCCCC4)cc31)[C@H]2c1ccc(OCCO)cc1	-0.604 (inactive)
O=C1C2C=CC(C(O)c3ccc(Br)cc3)N(Nc3ccccc3F)C2C(=O)N1c1ccccc1 (stereo not drawn)	-1.93 (inactive)
COCCOC(=O)N1C(=O)[C@@]2(c3cc(C#CCC(C(=O)OC)C(=O)OC)ccc31)[C@H](C(=O)N1CCc3cc(OC)c(OC)cc3C1)[C@H]1C(=O)O[C@H](c3ccccc3)[C@H](c3ccccc3)N1[C@@H]2c1ccc(OCCO)cc1	0.382 (inactive)
CC(CO)N1C(=O)[C@@H]2[C@H]3C(=O)OCC=C[C@H]3OC23C=CCN(CCN2CCOCC2)C(=O)[C@@H]13 (stereo partly drawn)	0.497 (inactive)
C=C(COC)C(=O)CC[C@@H](OC(=O)c1cccnc1)c1ccc(OCCO)cc1	-0.853 (inactive)
COC(=O)[C@@]1(Cc2ccc(OC)cc2)[C@H]2c3cc(C(=O)N4CCCC4)n(Cc4cccc5ccccc45)c3C[C@H]2CN1C(=O)c1ccccc1	-0.261 (inactive)
CC(C)(C)OC(=O)CC[C@@]1(C(=O)NCc2ccccc2)N=C(c2ccc(OCCCO)cc2)O[C@@H]1c1ccccc1N=[N+]=[N-]	-1.18 (inactive)
C=CC[C@@]1(C(=O)N2CCOCC2)N=C(c2ccc(OCCCO)cc2)O[C@@H]1c1ccccc1CN=[N+]=[N-]	1.02 (inactive)
COC(=O)[C@@]1(Cc2ccc(F)cc2)[C@H]2c3cc(C(=O)N4CCCC4)n(CCc4ccc(O)c(O)c4)c3C[C@H]2CN1C(=O)c1ccccc1	-2.62 (inactive)
CCOC(=O)C[C@H]1[C@H](OC(=O)c2cc3ccccc3oc2=O)[C@@H](NC(=O)c2ccc(-c3ccccc3)cc2)c2cc(OCCCO)ccc2N1C(=O)c1ccc2ccccc2n1	-0.338 (inactive)
COc1ccc([Si](C)(C)[C@H]2[C@H](CCn3cc([C@H](O)c4ccccc4)nn3)O[C@@]3(C(=O)N(Cc4ccc(N5C(=O)c6cccc7cccc5c67)cc4)c4ccccc43)[C@@H]2C)cc1	-0.64 (inactive)
C[C@@H]1NC(=O)[C@@]23C(=O)N[C@@H](Cc4ccccc4)C2[C@H](C)[C@@]2(C)O[C@H]2C3/C=C/C/C=C\CNC(=O)[C@@H]2CCCN2C1=O (stereo partly drawn)	-0.0139 (inactive)
COC(=O)[C@@]1(Cc2ccccc2)[C@H]2c3cc(C(=O)N(C)C)n(Cc4c(CO)[nH]cc(C)c4=O)c3C[C@H]2CN1C(=O)c1ccccc1	1.06 (inactive)
COC(=O)CCCCCCC(=O)Nc1ccc(NC(=O)CCCC[P+](c2ccccc2)(c2ccccc2)c2ccccc2)cc1	-0.186 (inactive)
